Results from PubChem BioAssay (NCI).
The panel holds about 79,000 compounds, 15% with a hit somewhere; the sample as a whole holds those more often. Values without a mark were called inactive. Activity calls are given as the source filed them. Rule as the data show it: active = growth inhibition above about 70%; inactive = the rest. Where a SMILES comes first, the peptide text is derived from it. Bridges are numbered along the chain shown (N, C = ends). [ ]: non-standard residue; d: D form. The star is where a group is joined. ξ: configuration not given here. PhAc = O=C(Cc1ccccc1)*; ξP = O=C(O)C1CCCN1

Key:
[1] = NCI Yeast Anticancer Drug Screen. Data for the rad50 strain (AID 155);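 also: 0% = growth of vehicle-only cultures of the same strain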; conditions: S. cerevisiae rad50 strain growth inhibition; at 50.0 µM; stronger effect = higher value
Method in brief: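 Relative growth inhibition (compound vs vehicle) was measured in yeast with a defined repair-gene alteration.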

[2] = NCI Yeast Anticancer Drug Screen. Data for the mec2-1 strain (AID 157); conditions: S. cerevisiae mec2-1 strain, at 50.0 µM, stronger effect = higher value
Method in brief: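 Growth inhibition is read against vehicle-treated controls after compound exposure of the mec2-1 yeast strain, which is defective in DNA damage repair or cell cycle control.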

[3] = NCI Yeast Anticancer Drug Screen. Data for the sgs1 mgt1 strain (AID 161);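 also: 0% = growth of cultures given vehicle only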; conditions: S. cerevisiae sgs1 mgt1 strain, at 50.0 µM, stronger effect = higher value
Method in brief: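 Yeast cells carrying a defined DNA-repair defect were exposed to test compounds. Growth inhibition was measured relative to vehicle-treated controls.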

[4] = NCI Yeast Anticancer Drug Screen. Data for the cln2 rad14 strain (AID 165);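 also: 0% = growth equal to vehicle treated cultures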; conditions: S. cerevisiae cln2 rad14 strain, at 50.0 µM, stronger effect = higher value
Method in brief: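 Growth inhibition, relative to vehicle-treated controls, is the read-out. The test organism is a yeast strain with defined genetic alterations, cln2 rad14.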

[5] = NCI Yeast Anticancer Drug Screen. Data for the bub3 strain (AID 167); conditions: S. cerevisiae bub3 mutant strain, at 50.0 µM, stronger effect = higher value
Method in brief: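 Screening used yeast with an engineered genetic alteration affecting cell cycle control. Compound-exposed cultures were compared with vehicle cultures, and reduced growth was taken as inhibition.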

[6] = NCI Yeast Anticancer Drug Screen. Data for the mlh1 rad18 strain (AID 175); conditions: S. cerevisiae mlh1 rad18 strain growth inhibition; at 50.0 µM; stronger effect = higher value
Method in brief: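 Cells of a genetically altered yeast strain, deficient in DNA damage repair, were treated with compound. Their growth was then compared with that of vehicle-treated cultures to give inhibition.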

Row | Compound | growth inhibition [1] [%] | growth inhibition [2] [%] | growth inhibition [3] [%] | growth inhibition [4] | growth inhibition [5] [%] | growth inhibition [6] [%]
1 | CN(C)c1cc(N(C)C)c2cc(C#N)ccc2n1 | 15.4 | 3.05 | 17.2 | -5.45% | 0.9 | 5.75
2 | CC(=O)N1Cc2c(N)ncnc2C1C (stereo not drawn) | -10.9 | -9.45 | -18.8 | -7.25% | -0.25 | -12.2
3 | NC(=O)Cc1ccccn1 | 5.05 | -2.6 | 2.95 | -8.15% | 5.25 | 1.4
4 | Nc1nc(N)nc(-c2cc(Br)ccc2N)n1 | 51.6 | -0.3 | 12.4 | 19.1% | 30.4 | 7.5
5 | Cc1ccc(S(=O)(=O)N2CN3CN(C2)CN(S(=O)(=O)c2ccc(C)cc2)C3)cc1 | 0.4 | -26.9 | -9.15 | 9.05% | 6.4 | -4.2
6 | O=C(CC(=O)Nc1ccccc1)NNC(c1cc(N=Nc2ccc(Br)cc2)ccc1O)P(O)O (stereo not drawn) | -4.65 | 6.25 | -10.4 | -3.2% | -14 | -38
7 | N#C/C(=C/c1cccnc1)C(=O)c1ccccc1 | -6.1 | -18.9 | 1.3 | 12.6% | -22.6 | 7.15
8 | Cc1cc2c3ccccc3n(C)c2c2c1C(=O)C=CC2=O | 6.5 | 20.4 | 20.9 | 3.1% | -7.35 | 55.8
9 | COc1ccccc1NC(=O)C1=C(C)NC(C)=C(C(=O)Nc2ccccc2OC)C1c1cccc2ccccc12 | 28.4 | -2.35 | -18.2 | 29.4% | 6.65 | 0.5
10 | CCSc1cc(=O)n(C)c(=O)n1C | 13.6 | 7.15 | 21.3 | 4.55% | 5.25 | -10.5
11 | CC(CCc1ccccc1)N(C)C(=O)CNC(=O)CN1C(=O)c2ccccc2C1=O (stereo not drawn) | -18.9 | 1.35 | 6.85 | -1.25% | -15.1 | -6.9
12 | Cc1ccc2nc[nH]c2c1 | 0.35 | -21.9 | -10.8 | -11.4% | 4.05 | 14.6
13 | CCOC(=O)Nc1ccc([N+](=O)[O-])cc1[N+](=O)[O-] | 15.9 | -0.45 | 16.2 | 14.8% | 8.6 | 13.2
14 | Cc1cc(C)c(OCC(O)CO)c(C)c1 (stereo not drawn) | 2.45 | -26.1 | 14.7 | -10.1% | 5.9 | -8.8
15 | CC1CC(=O)C(CC(=O)O)[C@H]1C(C(=O)C(=O)Nc1cc(Cl)ccc1Cl)[N+](=O)[O-] (stereo partly drawn) | 1.45 | -11.3 | -10.1 | 14.7% | -13.3 | -2
16 | CC(C)C1(C(C)C)OCC(CO)O1 (stereo not drawn) | 9.55 | -7.75 | -7.85 | -60.2% | 16.4 | -9.3
17 | O=C(Cc1ccccc1)N[C@@H]1COC(=O)C2CCCN2C(=O)[C@@H]2CCCN2C1=O (stereo partly drawn) (PhAc-[dS]-Pro-[ξP]; ester 1-C) | -11.6 | -1.7 | 4.25 | 27.4% | 12.3 | 0.65
18 | CCCC(C)C(=O)OC1CCCCC1 (stereo not drawn) | 9.35 | 1.3 | -0.85 | -21.4% | 7.6 | 3
19 | CN=C(NC)C(c1ccccc1)c1ccccc1 | -0.5 | -9.7 | -5.7 | -15.8% | -5.8 | -9.3

Row | Compound | growth inhibition [1] [%] | growth inhibition [2] [%] | growth inhibition [3] [%] | growth inhibition [4] | growth inhibition [5] [%] | growth inhibition [6] [%]
20 | Cc1ccc(NCC(O)CN2CCCC2)cc1 (stereo not drawn) | 12.3 | 5.35 | 12.5 | -26.4% | -14.9 | 12.1
21 | CC1(C)[C@H]2CC[C@@]1(C)C(=O)[C@H]2[N+](=O)[O-] | 4.25 | -20.2 | -1.8 | 7.85% | -9.15 | 8.75
22 | CC(=O)N/N=C1\NN(C(C)=O)C2(S1)C(=O)Nc1ccccc12 (stereo not drawn) | 7.7 | 52 | 68.8 | 78.5% (active) | 51.8 | 33.1
23 | Clc1nc(Cl)c2ncn(C3CCCCO3)c2n1 (stereo not drawn) | 26.4 | 26.1 | 5.05 | 4.6% | 38.2 | 14.3
24 | C(=N\NC1=NCCN1)/c1ccccc1 | -1.35 | -9.05 | 5.6 | -36.8% | -7.4 | 13.3
25 | Clc1nc(N2CCOCC2)nc(N2CCOCC2)n1 | -9.5 | -21.1 | -3.2 | -32.1% | 7.7 | -5.65
26 | O=[N+]([O-])c1ccc(F)cc1 | -1.3 | 5.25 | 2.3 | -17.4% | 7.15 | 4.75
27 | C=CCN(C)C(=O)CCCCCCCC1C(CCCCCCCC)C2(Cl)C(Cl)=C(Cl)C1(Cl)C2(Cl)Cl (stereo not drawn) | 30.7 | 4.35 | 8.6 | -20.5% | -1.5 | -8.35
28 | CC(CC(=O)Nc1ccccc1)C(=O)O (stereo not drawn) | 7.85 | -7.1 | -10.8 | -26.4% | 5.55 | 2.55
29 | NC(=O)N1CCCCN1C(N)=O | 9.9 | -7.95 | -1.6 | -55% | 6.75 | -4.65
30 | Cc1cnc(N)s1 | 3.8 | -23.9 | -7.8 | -24.7% | -11.2 | 9.45
31 | Cc1c(C)c(C)c(CN2CCC(C)CC2)c(C)c1C | -2.55 | 9.85 | -14.9 | -17.6% | 3.45 | -9.1
32 | CN(C)CCCNC(=O)CCNC(=O)c1cc(NC(=O)c2cc(NC(=O)c3cc(NC(=O)c4nc(NC(=O)CCCNC(=O)c5cc(NC(=O)c6cc(NC(=O)c7cc(NC(=O)c8nccn8C)cn7C)cn6C)cn5C)cn4C)cn3C)cn2C)cn1C | -17.3 | -31.9 | 23.1 | 28.8% | 15.3 | -46.4
33 | CC1OC(c2ccccc2Cl)OC1C (stereo not drawn) | 1 | -2.75 | -9.7 | -8.5% | -3.05 | -11.7
34 | Cc1ccc(NC(=O)Nc2ccc(C)cc2)cc1 | 0.7 | -14.9 | -12.8 | -9.25% | -2.3 | -18.1
35 | CCOC(=O)C(=O)C(CCc1ccc2ccc3cccc4ccc1c2c34)C(=O)OCC (stereo not drawn) | 10.2 | 20.9 | 6.55 | -21.8% | 0.35 | 31.4
36 | O=[N+]([O-])C1=C(c2ccccc2)SC(Br)=C(c2ccccc2)S1 | -1.2 | 9.7 | 3.2 | -0.6% | 3.35 | 7.65
37 | CCc1nc(-c2ccccc2)nc2c1nc(-c1cccc(C)c1)n2Nc1ccccc1 | 1.45 | 3.1 | -6.15 | -3% | -1.6 | 24.1
38 | CCOc1ccccc1NC(=O)c1ccc(Cl)cc1 | -9.8 | 18 | -6.75 | 5.35% | 14.3 | -4.6
